Source: PubChem BioAssay (NCI)
The panel holds about 83,000 compounds, 20% with a hit somewhere; the sample as a whole holds those more often.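 Compound tested at a single concentration for 48 hours in 96-well plates; a percent growth value below 10 was scored as active.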 Active and inactive are the calls of the source.

tested on: SNB-19 CNS; experiment: NCI-60 one-dose screen, 48 h (100 = growth as untreated, 0 = no growth, -100 = all killed); settings: 10 µM unless noted

| SMILES | growth |
| --- | --- |
| Fc1ccc(Nc2nc3nonc3nc2Nc2ccc(F)cc2)cc1 | 23% (inactive) |
| COc1cc(C2CC(c3ccc(Nc4nc(Nc5ccc(F)cc5)nc(Nc5ccc(Cl)cc5)n4)cc3)=NN2C(C)=O)cc(OC)c1OC (stereo unspecified) | 74.5% (inactive) |
| c1ccc2[nH]c(SSc3nc4ncncc4[nH]3)nc2c1 | 84.4% (inactive) |
| COc1cccc(CCC2CCCN(c3cc(C)nc(N)n3)C2)c1 (stereo unspecified) | 23.8% (inactive) |
| COc1cc(C2C=C(c3cccc(NC(C)=O)c3)Nc3ncnn32)cc(OC)c1OC (stereo unspecified) | 52% (inactive) |
| Cc1c(C(=O)O)nnn1-c1nccs1 | 98.1% (inactive) |
| CC(C)c1ccc(C(=O)OC(=O)c2ccc(C(C)C)cc2)cc1 | 107% (inactive) |
| c1ccc(-c2oc3ccccc3c2-c2ccccc2)cc1 | 99.3% (inactive) |
| C=CC(=O)Nc1cccc(C)c1Nc1cc(-c2cccnc2Cc2c(C)c(OC)cc(OC)c2C)ncn1 | 23.3% (inactive) |
| Clc1ccc2[nH]c3c(NCCCN4CCOCC4)ncnc3c2c1 | 92.9% (inactive) |
| CCCCCCCC/C=C\CCCCCCCC(=O)Oc1cccc2cccnc12 | 103% (inactive) |
| CCN(CC)CCCNC(=O)c1ccc(N)cc1O | 106% (inactive) |
| CC(C)n1nc(C#Cc2cccc(O)c2)c2c(N)ncnc21 | -21.4% (active) |
| CSc1ccc(Cl)c(C(=O)Nc2sccc2C(N)=O)c1 | 80.6% (inactive) |
| COc1ccc(NC(=O)c2cccc(-c3cc(=O)c4c(O)c(OC)c(OC)cc4o3)c2)cc1 | 61.6% (inactive) |
| CC(C)OCCCNCC(=O)Nc1ccc(S(=O)(=O)c2ccc(NC(=O)CNCCCOC(C)C)cc2)cc1 | 103% (inactive) |
